What is called inhibition is the drop in the measured response relative to a control, in per cent.

Assay [1] has as its target Dual specificity protein kinase CLK3 (Homo sapiens) (UniProt P49761). As to conditions: at 1 µM.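 Note: each value is the mean inhibition of CLK3.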
For assay [2], the target named is Dual specificity tyrosine-phosphorylation-regulated kinase 1A (Homo sapiens) (UniProt Q13627). The following applies: at 0.1 µM.
Assay [3] has the same target. The following applies: at 1 µM.
Assay [4] concerns the target Dual specificity tyrosine-phosphorylation-regulated kinase 1B (Homo sapiens) (UniProt Q9Y463). As to conditions: at 0.1 µM.
Assay [5] shares this target. The following applies: at 1 µM.
The target of assay [6] is T1, Dual specificity tyrosine-phosphorylation-regulated kinase 2 (Homo sapiens) (UniProt Q92630).
T1 sequence (whole entry): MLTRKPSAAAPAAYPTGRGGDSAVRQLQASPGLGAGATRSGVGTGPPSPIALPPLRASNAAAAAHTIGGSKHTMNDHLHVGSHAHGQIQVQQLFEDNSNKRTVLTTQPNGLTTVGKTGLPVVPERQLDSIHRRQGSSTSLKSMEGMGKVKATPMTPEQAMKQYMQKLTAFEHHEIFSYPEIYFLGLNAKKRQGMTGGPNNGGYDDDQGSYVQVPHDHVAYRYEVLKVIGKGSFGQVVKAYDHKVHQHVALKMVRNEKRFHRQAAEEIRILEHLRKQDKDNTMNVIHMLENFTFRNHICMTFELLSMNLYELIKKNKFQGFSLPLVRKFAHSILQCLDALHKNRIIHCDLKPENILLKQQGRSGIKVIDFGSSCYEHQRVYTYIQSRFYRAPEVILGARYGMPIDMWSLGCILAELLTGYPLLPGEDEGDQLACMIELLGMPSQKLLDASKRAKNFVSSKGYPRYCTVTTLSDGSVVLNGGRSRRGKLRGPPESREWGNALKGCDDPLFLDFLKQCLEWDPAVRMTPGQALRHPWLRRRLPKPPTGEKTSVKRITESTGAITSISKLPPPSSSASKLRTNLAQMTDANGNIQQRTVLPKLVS
As to conditions: at 0.1 µM.

The target in assay [7] is T1, Dual specificity tyrosine-phosphorylation-regulated kinase 2 (Homo sapiens). As to conditions: at 1 µM.
Assay [8] has as its target Glycogen synthase kinase-3 alpha (Homo sapiens) (UniProt P49840). As to conditions: at 0.1 µM.
For assay [9] the target is unchanged. As to conditions: at 1 µM.
In assay [10] the target is Glycogen synthase kinase-3 beta (Homo sapiens) (UniProt P49841). As to conditions: at 0.1 µM.
Assay [11] has the same target. The following applies: at 1 µM.
Assay [12] addresses Homeodomain-interacting protein kinase 1 (Homo sapiens) (UniProt Q86Z02). The following applies: at 0.1 µM.
The target is the same in assay [13]. The following applies: at 1 µM.
Assay [14] has as its target T2, Homeodomain-interacting protein kinase 4 (Homo sapiens) (UniProt Q8NE63).
T2 sequence (whole entry): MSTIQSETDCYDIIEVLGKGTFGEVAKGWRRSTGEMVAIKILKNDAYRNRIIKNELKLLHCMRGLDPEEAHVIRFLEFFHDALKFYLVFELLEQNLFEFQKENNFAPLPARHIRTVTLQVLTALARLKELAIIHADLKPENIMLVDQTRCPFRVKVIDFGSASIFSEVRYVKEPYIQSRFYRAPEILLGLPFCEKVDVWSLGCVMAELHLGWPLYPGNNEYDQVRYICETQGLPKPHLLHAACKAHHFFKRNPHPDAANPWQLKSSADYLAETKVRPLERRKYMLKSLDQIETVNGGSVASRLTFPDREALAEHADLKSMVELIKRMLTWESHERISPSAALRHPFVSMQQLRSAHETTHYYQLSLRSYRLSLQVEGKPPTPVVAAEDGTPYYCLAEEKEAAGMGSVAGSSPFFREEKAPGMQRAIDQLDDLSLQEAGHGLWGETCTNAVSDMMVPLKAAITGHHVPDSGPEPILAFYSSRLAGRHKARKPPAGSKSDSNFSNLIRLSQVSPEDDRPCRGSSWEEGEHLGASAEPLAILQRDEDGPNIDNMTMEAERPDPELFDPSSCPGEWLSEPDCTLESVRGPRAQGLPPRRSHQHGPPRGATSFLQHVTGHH
As to conditions: at 0.1 µM.

The target in assay [15] is T2, Homeodomain-interacting protein kinase 4 (Homo sapiens). As to conditions: at 1 µM.
The target of assay [16] is Mitogen-activated protein kinase 9 (Homo sapiens) (UniProt P45984). As to conditions: at 0.1 µM.
The target is the same in assay [17]. As to conditions: at 1 µM.
In assay [18] the target is Mitogen-activated protein kinase 1 (Homo sapiens) (UniProt P28482). The following applies: at 0.1 µM.
Assay [19] shares this target. As to conditions: at 1 µM.
The target of assay [20] is Mitogen-activated protein kinase 3 (Homo sapiens) (UniProt P27361). The following applies: at 0.1 µM.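 Note: each value is a mean inhibition figure.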
Chain of Mitogen-activated protein kinase 3 (Homo sapiens) (P27361 whole entry): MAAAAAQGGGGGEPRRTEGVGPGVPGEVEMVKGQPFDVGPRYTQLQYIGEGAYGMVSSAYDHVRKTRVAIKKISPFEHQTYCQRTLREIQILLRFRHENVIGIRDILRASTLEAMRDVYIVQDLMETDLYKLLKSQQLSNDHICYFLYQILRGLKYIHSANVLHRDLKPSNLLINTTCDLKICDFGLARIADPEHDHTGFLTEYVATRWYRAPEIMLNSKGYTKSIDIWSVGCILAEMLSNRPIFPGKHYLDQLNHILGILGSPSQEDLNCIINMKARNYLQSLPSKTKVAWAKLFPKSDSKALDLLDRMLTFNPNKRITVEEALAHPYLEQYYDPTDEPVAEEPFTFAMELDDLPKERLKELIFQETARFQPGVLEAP

Chain of Dual specificity protein kinase CLK3 (Homo sapiens) (P49761 whole entry, looked up): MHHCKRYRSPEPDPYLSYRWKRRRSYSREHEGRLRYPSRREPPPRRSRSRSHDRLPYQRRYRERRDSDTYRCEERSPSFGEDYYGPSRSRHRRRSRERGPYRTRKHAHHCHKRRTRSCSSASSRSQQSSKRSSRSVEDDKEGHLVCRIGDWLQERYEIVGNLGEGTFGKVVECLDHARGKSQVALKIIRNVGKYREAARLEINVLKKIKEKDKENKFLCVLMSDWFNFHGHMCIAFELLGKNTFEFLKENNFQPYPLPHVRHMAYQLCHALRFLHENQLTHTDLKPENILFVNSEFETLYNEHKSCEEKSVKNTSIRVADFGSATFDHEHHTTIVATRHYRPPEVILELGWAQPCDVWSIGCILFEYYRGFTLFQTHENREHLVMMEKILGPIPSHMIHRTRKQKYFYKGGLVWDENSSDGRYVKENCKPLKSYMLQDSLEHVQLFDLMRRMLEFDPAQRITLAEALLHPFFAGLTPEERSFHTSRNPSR
Chain of Glycogen synthase kinase-3 alpha (Homo sapiens) (P49840 2-483 limits assumed): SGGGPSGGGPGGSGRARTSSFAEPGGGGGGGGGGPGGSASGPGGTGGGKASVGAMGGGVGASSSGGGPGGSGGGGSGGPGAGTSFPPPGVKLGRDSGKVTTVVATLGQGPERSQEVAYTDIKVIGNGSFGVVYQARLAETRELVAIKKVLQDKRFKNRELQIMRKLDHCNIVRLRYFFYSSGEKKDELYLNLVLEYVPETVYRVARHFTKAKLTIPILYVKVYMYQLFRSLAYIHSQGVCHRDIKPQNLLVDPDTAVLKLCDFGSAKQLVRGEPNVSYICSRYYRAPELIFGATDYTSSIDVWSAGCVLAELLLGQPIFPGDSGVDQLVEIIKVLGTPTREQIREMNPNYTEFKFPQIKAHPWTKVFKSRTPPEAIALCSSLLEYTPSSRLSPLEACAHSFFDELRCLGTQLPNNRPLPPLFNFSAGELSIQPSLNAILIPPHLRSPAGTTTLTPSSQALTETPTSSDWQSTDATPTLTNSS
Chain of Glycogen synthase kinase-3 beta (Homo sapiens) (P49841 whole entry, looked up): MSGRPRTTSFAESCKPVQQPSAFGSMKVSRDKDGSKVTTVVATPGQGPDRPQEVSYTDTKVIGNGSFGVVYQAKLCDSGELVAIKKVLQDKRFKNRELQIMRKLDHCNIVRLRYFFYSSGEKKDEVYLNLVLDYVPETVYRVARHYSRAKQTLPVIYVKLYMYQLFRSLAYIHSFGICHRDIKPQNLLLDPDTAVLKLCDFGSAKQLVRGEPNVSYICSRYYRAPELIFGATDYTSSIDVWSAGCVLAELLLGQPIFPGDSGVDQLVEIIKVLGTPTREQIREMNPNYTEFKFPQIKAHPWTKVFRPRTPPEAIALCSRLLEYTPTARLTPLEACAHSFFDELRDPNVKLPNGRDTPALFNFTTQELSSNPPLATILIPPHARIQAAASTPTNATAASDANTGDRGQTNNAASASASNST
Chain of Homeodomain-interacting protein kinase 1 (Homo sapiens) (Q86Z02 whole entry, looked up): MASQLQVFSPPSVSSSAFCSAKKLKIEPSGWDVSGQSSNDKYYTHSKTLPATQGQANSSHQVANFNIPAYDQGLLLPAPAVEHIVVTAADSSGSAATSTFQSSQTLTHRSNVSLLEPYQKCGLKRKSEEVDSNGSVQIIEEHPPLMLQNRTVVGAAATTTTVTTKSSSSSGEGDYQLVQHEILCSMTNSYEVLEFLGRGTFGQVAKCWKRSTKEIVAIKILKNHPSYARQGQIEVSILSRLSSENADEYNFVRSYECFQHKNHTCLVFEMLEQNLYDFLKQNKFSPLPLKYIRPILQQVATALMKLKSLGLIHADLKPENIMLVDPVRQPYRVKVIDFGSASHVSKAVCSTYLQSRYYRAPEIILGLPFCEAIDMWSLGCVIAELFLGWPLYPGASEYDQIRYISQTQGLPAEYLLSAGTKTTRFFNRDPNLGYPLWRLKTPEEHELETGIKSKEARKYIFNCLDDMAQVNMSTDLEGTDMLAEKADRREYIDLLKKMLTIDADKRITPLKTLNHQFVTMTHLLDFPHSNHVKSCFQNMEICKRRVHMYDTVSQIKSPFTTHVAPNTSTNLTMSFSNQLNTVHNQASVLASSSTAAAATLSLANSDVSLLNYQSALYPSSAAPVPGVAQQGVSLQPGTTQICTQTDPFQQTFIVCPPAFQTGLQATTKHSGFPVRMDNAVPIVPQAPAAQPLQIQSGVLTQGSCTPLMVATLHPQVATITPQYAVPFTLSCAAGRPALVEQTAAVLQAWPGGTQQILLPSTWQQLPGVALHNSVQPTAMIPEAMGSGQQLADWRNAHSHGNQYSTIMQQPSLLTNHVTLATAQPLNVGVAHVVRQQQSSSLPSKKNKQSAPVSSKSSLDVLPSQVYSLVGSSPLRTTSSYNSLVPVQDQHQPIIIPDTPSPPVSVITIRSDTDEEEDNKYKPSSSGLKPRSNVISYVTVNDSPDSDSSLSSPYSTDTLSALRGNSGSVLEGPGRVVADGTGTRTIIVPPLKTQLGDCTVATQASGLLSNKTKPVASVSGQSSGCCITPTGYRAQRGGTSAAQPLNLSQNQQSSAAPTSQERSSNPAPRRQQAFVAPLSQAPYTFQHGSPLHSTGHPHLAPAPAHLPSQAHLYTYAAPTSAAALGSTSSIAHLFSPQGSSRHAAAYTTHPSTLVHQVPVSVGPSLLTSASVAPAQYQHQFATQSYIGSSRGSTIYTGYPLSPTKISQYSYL
Chain of Mitogen-activated protein kinase 9 (Homo sapiens) (P45984 whole entry, looked up): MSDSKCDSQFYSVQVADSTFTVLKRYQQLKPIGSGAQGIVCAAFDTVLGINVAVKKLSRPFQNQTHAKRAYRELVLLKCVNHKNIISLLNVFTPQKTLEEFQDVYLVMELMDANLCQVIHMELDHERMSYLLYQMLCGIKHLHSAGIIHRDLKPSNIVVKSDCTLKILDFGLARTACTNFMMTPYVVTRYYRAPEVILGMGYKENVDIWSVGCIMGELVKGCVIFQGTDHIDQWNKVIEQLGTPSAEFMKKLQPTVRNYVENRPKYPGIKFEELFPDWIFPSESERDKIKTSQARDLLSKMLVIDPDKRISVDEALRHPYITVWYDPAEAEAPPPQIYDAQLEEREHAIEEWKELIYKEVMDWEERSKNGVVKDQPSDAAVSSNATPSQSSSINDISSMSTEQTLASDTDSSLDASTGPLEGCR
Chain of Mitogen-activated protein kinase 1 (Homo sapiens) (P28482 whole entry): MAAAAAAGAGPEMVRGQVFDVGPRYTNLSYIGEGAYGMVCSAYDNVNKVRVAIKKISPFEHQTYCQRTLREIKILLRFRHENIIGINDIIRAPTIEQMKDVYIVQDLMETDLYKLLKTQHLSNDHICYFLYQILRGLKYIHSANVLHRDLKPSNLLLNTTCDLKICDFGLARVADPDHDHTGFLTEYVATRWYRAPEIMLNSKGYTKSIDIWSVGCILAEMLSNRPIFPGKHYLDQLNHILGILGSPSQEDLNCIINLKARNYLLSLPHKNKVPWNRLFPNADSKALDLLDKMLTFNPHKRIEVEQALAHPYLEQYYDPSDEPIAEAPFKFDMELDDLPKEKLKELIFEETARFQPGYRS
Chain of Dual specificity tyrosine-phosphorylation-regulated kinase 1B (Homo sapiens) (Q9Y463 whole entry, looked up): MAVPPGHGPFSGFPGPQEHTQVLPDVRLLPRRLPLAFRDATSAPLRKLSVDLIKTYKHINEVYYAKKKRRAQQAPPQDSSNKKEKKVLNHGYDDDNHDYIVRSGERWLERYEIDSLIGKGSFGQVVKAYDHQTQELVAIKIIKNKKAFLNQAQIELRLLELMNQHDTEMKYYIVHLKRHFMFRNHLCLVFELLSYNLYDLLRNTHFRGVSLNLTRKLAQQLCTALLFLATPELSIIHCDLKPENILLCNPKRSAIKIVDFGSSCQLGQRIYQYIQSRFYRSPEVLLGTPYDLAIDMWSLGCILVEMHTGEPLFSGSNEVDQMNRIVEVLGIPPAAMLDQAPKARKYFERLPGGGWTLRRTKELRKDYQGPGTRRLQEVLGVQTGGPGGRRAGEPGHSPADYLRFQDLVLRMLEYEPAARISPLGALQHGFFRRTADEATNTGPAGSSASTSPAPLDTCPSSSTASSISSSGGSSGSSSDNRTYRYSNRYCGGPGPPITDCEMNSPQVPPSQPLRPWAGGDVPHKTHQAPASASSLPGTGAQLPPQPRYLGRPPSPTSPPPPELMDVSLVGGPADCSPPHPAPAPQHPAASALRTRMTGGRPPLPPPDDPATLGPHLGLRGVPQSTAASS

For `COc1cccc(-n2ncc3c(N/N=C/c4ccc(C)cc4)ncnc32)c1`, the inhibition in [1] turned out to be 1.46%; in assay [2] it was 5.94%; in assay [3] it was 16.5%; in assay [4], 3.97%; in assay [5], 11.3%; in assay [6], 5.76%. In addition, the inhibition in assay [7] was 13.6%; in assay [8], 19.4%; in [9], 55.6%; in assay [10], 13.1%; in assay [11] it was 47%; in assay [12], 1.58%. For the same molecule, the inhibition turned out to be 13.3% in assay [13]; 3.16% in [14]; 11.4% in [15]; 8.36% in assay [16]; 11.6% in assay [17]; 6.17% in [18]. Further, the inhibition came to 7.67% in [19] and 4.71% in assay [20].
On to `COc1cccc(-n2ncc3c(N/N=C/c4ccc(S(C)(=O)=O)cc4)ncnc32)c1`, for which the inhibition in [1] is 13.5%; in [2], 23.1%; in assay [3], 64.3%; in assay [4] it was 9.87%; in assay [5], 47.3%; in assay [6] it was 14.5%. In addition, the inhibition in assay [7] is 24.9%; in assay [8], 72.7%; in assay [9], 80.6%; in assay [10] it was 70.4%; in assay [11] it was 79%; in [12] it was 21.4%. In addition, the inhibition stood at 64.3% in assay [13]; 18.3% in [14]; 60.6% in [15]; 1.92% in [16]; 4.9% in assay [17]; 1.63% in assay [18]. Further, the figures for the inhibition in assay [19] and in assay [20] were 1.93% and 2.27%, respectively.
Take `Cc1ccc(NC(=O)CC2CC2)cc1-c1ccc(C(=O)NCC2CC2)cc1`: the inhibition came out at 1.83% in assay [1]; 0.93% in assay [2]; 3.49% in assay [3]; 0.61% in assay [4]; 1.49% in assay [5]; 2.06% in assay [6]. For the same molecule, the inhibition is 2.68% in assay [7]; 2.32% in assay [8]; 2.3% in assay [9]; 1.75% in assay [10]; 3.08% in assay [11]; -0.11% in [12]. Also, the inhibition in [13] came to 1.56%; in assay [14], 2.64%; in [15], 4.19%; in assay [16] it was 3.4%; in assay [17], 3.8%; in assay [18], 2.01%. For the same molecule, the inhibition was found to be 3.96% in assay [19] and 5.26% in assay [20].
In the case of `c1ccc(Cc2nc3ccc(Nc4ncnc5ccccc45)cc3[nH]2)cc1`, the inhibition in assay [1] came to 5.49%; in assay [2], 6.02%; in [3] it was 9.77%; in [4], 5.37%; in [5], 8.13%; in [6], 1.99%. Further, the inhibition in assay [7] came to 3.84%; in assay [8], 5.62%; in assay [9], 9.56%; in assay [10], 5.99%; in assay [11], 7.73%; in [12], 6.99%. In addition, the inhibition came to 9.6% in [13]; 4.87% in [14]; 9.82% in [15]; 1.51% in assay [16]; 3.95% in assay [17]; 3.59% in [18]. The values for the inhibition in [19] and in assay [20] were 3.76% and 2.28%, respectively.
For `C[C@@H](Oc1cc(-n2cnc3ccc(OCC4CCN(C)CC4)cc32)sc1C(N)=O)c1ccccc1C(F)(F)F`, the inhibition is 3.73% in assay [1]; -2.42% in assay [2]; 2.47% in [3]; 0.26% in [4]; 2.2% in [5]; -2.57% in [6]. For the same molecule, the inhibition in assay [7] is -2.94%; in assay [8] it was -0.56%; in assay [9], 2.65%; in assay [10], -0.31%; in assay [11] it was 2.74%; in assay [12] it was -3.51%. For the same molecule, the inhibition in [13] was 9.66%; in assay [14], 4.86%; in assay [15] it was 32.3%; in assay [16], -0.81%; in assay [17], -1.11%; in assay [18] it was 0.24%. The inhibition in assay [19] was 0.02%; in [20] it was -1.53%.
Turning to `COC(=O)c1ccc2c(c1)C(=Cc1cc(Br)c(O)c(Br)c1)C(=O)N2`, the inhibition is 7.3% in [1]; 14.2% in [2]; 61.9% in assay [3]; 9.22% in assay [4]; 53.5% in assay [5]; 5.68% in [6]. Moreover, the inhibition amounted to 18.8% in [7]; 9.38% in assay [8]; 42.9% in assay [9]; 9.77% in [10]; 44.2% in assay [11]; 10.2% in [12]. Moreover, the inhibition is 60.8% in assay [13]; 4.27% in [14]; 35% in assay [15]; 4.88% in assay [16]; 11% in assay [17]; 3.12% in assay [18]. In addition, the inhibition was found to be 6.19% in assay [19] and 4.78% in assay [20].

Source of the values: ChEMBL document CHEMBL1961873, “Compounds: GSK PKIS; Assays: Nanosyn kinase panel” (2012).
